# Inconclusive results are not listed. Active and inactive are the calls of the source. The call rests on the fitted dose curve; in most records, active means well fitted inhibition curve with a large enough effect; inconclusive means small, poorly fitted or top-dose-only effect; inactive means flat fitted curve, though single readings scatter.
# Assay: Confirmatory Assay for General miRNAs Modulators and/or Inhibitors/Activators of miR-21: second round cherrypicks
# Settings: HeLa miR-21 FLuc reporter, luciferase luminescence, 48 h
# From the text: MLPCN Grant: 1 R21 NS059478-01 Assay Provider: Qihong Huang, The Wistar Institute NCGC Assay Overview: MicroRNAs (miRNAs) are endogenously encoded small (~20-25 nucleotides), nonprotein-coding RNAs that are involved in post-transcriptional repression of target messenger RNAs (mRNAs) (Le and Hannon, 2004). Estimated to be involved in the regulation of 30% of all protein-coding mRNAs (Filipowicz et al., 2008), miRNAs play a significant role in many biological processes including cellular differentiation and tissue development (Ghildiyal and Zamore, 2009).
# NCGC Assay Protocol Summary: Reagents: HeLa cells stably expressing firefly luciferase (FLuc) under the control of a CMV promoter (upstream) and a miR-21 binding sequence directly downstream of the gene. These cells endogenously express miR-21. Control compounds used were compound C3 (provided by collaborator), N6-phenyladenosine (MP Biomedicals, 0215379625), and DMSO. Assay Summary: 6uL of HeLa miR-21-FLuc cells in assay buffer (DMEM, Invitrogen #21063-029; 10% FBS, HyClone #SH30071.03) were dispensed at 2000cells/well (3.3 x 10^5 cells/mL) into Greiner solid-white TC-treated 1536-well plates using a Multidrop Combi (Thermo Fisher Scientific). […] After a 15 minute incubation to allow for cell lysis, luciferase activity was measured using a ViewLux CCD imager (PerkinElmer), with an average exposure time of 2-12 seconds. […]
structure (smiles),measurement,value
O=c1c2ccccc2nc(Cc2ccccc2)n1-c1ccccc1,Potency,14.2 µM (active)
